# PubChem BioAssay (NCATS)
# Results filed as inconclusive are left out. A number with no mark means an inactive call. Calls of active or inactive are those of the source. Calls follow the shape of the full dose curve.
# Experiment: Cytotoxicity counterscreen for inhibitors of SARS-CoV-2 cell entry (AID 1645845); also: nearly all actives have a fitted effect of over 50% in size
# Details: cell viability (SARS-CoV-2 entry assay cells); series mostly up to 57.1 µM; activity change, negative = cytotoxicity: at the top concentration
# Source text: Assay Provider: Wei Zheng, Ph.D.
# National Center for Advancing Translational Sciences, National Institute of Health, Rockville, MD.
# SARS-CoV-2 spike protein, within the viral envelope, mediates viral attachment and infection of host cells. The SARS-CoV-2 spike protein specifically binds to the host receptor ACE2 (Angiotensin-converting enzyme 2). This interaction promotes endocytosis of the viral particle, additional events lead to viral-host cell membrane fusion and release of the viral contents, allowing viral replication.
# While SARS-CoV-2 requires BSL-3 facilities for live virus work, pseudo-typed partices (PP) that incorporate SARS-CoV-2 spike proteins without replication elements could facilitate studies on viral entry mechanisms in a BSL-2 setting. This PP cell entry assay could also enable screening of small molecule compound libraries in BSL-2 setting to identify inhibitors of SARS-CoV-2 cell entry. To eliminate false positive compounds, ATP content cytotoxicity assay was screened in the same cell line.
# SEQUENCE No. (e.g., 1, 2, 3, etc.); […] (e.g., Cells, Incubation, Reagent, etc.); VALUE and DESCRIPTION.
# 1. Cells. Seed 1500 HEK293-ACE2 cells (Expi293F with stable expression of human ACE2) in 2 uL/well media (DMEM, 10% FBS, 1x L-glutamine, 1x Pen/Strep, 1 ug/ml puromycin) in white 1536-well assay plates (Greiner #782073).
# 2. Incubation. Incubate at 37 C with 5% CO2 overnight (~16 h).
# 3. Compounds. Dispense 23 nL/well compounds in DMSO via pin transfer.
# 4. Incubation. Incubate for 1 h at 37C 5% CO2.
# 5. Reagent. Dispense 2 uL/well of media (DMEM, 10% FBS, 1x L-glutamine, 1x Pen/Strep, 1 ug/ml puromycin).
# 6. Incubation. Incubate at for 48h at 37C 5% CO2
# 7. Reagent. Dispense 4 uL/well of ATPLite 1step luminescence assay reagent (PerkinElmer #6016739).
# 8. Incubation. Incubate for 15 min at room temperature.
# 9. Detection. Read luminescence signal (Viewlux plate reader, PerkinElmer). Data was normalized with wells containing cells as 100%, and wells without cells (media only control) as 0%.
# % is scaled to controls: 0 for no effect and ±100 for the full control effect; potency is read from the fitted curve at half-maximal effect.
Compound,"activity change, negative = cytotoxicity",outcome,Potency
CC(C)S(=O)(=O)c1ccc2nccc(Nc3ccc4scnc4c3)c2c1,-19.8%,–,–
CCOC(=O)COc1ccc2c(C)c(CCN(CC)CC)c(=O)oc2c1,–,inactive,–
COc1cc(N2CCN(C)CC2)ccc1Nc1nccc(-c2cn(C)c3cnccc23)n1,-23.5%,–,–
CCCCCCCCCCCCCC[n+]1ccc(C)cc1,–,–,5.62 µM (active)
C[C@H](CCC(=O)O)[C@H]1CC[C@H]2[C@@H]3[C@@H](O)C[C@@H]4C[C@H](O)CC[C@]4(C)[C@H]3CC[C@]12C,–,inactive,–
CO/N=C(/C(=O)N[C@@H]1C(=O)N2C(C(=O)O)=C(CSC(=O)c3ccco3)CS[C@H]12)c1csc(N)n1,–,inactive,–
O=C(O)[C@H](O)[C@@H](O)[C@H](O)[C@H](O)CO,-16.1%,–,–
COc1cc2c3c(n(CCCn4ccnc4)c(=O)c2cc1OC)-c1cc2c(cc1C3=O)OCO2,-36.4%,–,–
COC(=S)NCCn1c([N+](=O)[O-])cnc1C,2.04%,–,–
CCOc1nc2cccc(C(=O)O)c2n1Cc1ccc(-c2ccccc2-c2noc(=O)[nH]2)cc1,4.46%,–,–
C=Cc1cc(O)cc2nc(-c3ccc(O)c(F)c3)oc12,-23.8%,–,–
NC(=S)N/N=C/c1ncccc1N,0.116%,–,–
CNc1nc(-c2ccc3c(N)n[nH]c3c2)cc(N2C[C@@H](C(=O)NC3CCCCC3)CC[C@H]2C)n1,0.975%,–,–
CC1=CC(=C(c2ccc(N)cc2)c2ccc(N)cc2)C=CC1=N,–,–,8.91 µM (active)
CCCCC(=O)O[C@]1(C(=O)COC(C)=O)CC[C@H]2[C@@H]3CCC4=CC(=O)C=C[C@]4(C)[C@H]3[C@@H](O)C[C@@]21C,3.46%,–,–
Cc1ncc(NC(=O)c2cccc(C(F)(F)F)c2)cc1-c1cnc(OC2CCOCC2)c(N2CCOCC2)c1,-15.9%,–,–
C[C@H]1CNCCCN1S(=O)(=O)c1cccc2cncc(F)c12,–,–,inactive
COc1cc(/C=C\C(=O)N2CCN(CC(=O)N3CCCC3)CC2)cc(OC)c1OC,–,inactive,–
CCC(=O)OC1(C(=O)CCl)C(C)CC2C3CC(F)C4=CC(=O)C=CC4(C)C3(F)C(O)CC21C (stereo not given),-5.08%,–,–
O=C(/C=C/c1ccc2ccc(C(F)(F)F)cc2n1)c1ccncc1,–,inactive,–

Compound,"activity change, negative = cytotoxicity",outcome,Potency
O=C(Nc1ccccc1)Nc1ccc(-c2ccc(C(=O)[C@@H]3CCC[C@H]3C(=O)O)cc2)cc1,–,inactive,–
CN1CCN(c2ncc(-c3cc(Cl)cc(Cl)c3Cl)c(N)n2)CC1,-13.2%,–,–
C[C@H](NC(=O)c1c(N)nn2cccnc12)c1cc2cccc(C#Cc3cnn(C)c3)c2c(=O)n1-c1ccccc1,–,inactive [at 27.1 µM],–
CC(C)C[C@H]1C(=O)O[C@H](Cc2ccc(N3CCOCC3)cc2)C(=O)N(C)[C@@H](CC(C)C)C(=O)O[C@H](C)C(=O)N(C)[C@@H](CC(C)C)C(=O)O[C@H](Cc2ccc(N3CCOCC3)cc2)C(=O)N(C)[C@@H](CC(C)C)C(=O)O[C@H](C)C(=O)N1C,–,inactive,–
CCOc1ccc(Cc2cc([C@@H]3O[C@H](CO)[C@@H](O)[C@H](O)[C@H]3O)ccc2Cl)cc1,–,–,inactive
C[C@]12C=CC(=O)C=C1CC[C@@H]1[C@@H]2[C@@H](O)C[C@@]2(C)[C@H]1CC[C@]2(O)C(=O)COP(=O)(O)O,-0.915% [at 11.3 µM],–,–
CCc1ccc2nc(Nc3cc(Cc4ccccc4)nc(NC4CCC(O)CC4)n3)sc2c1 (stereo not given),-27.5%,–,–
CO[C@H]1CCC(O[C@H]2C[C@H]([C@]3(C)CC[C@]4(C[C@H](O)[C@@H](C)[C@@H]([C@@H](C)/C=C(\C)C(=O)[C@H](C)C[C@H](C)C(=O)O)O4)O3)O[C@]3(O[C@@H]([C@H]4O[C@@](O)(CO)[C@H](C)C[C@@H]4C)C[C@@H]3C)[C@@H]2C)O[C@@H]1C (stereo not given in full),-9.36%,–,–
CC[C@@H]1/C=C(\C)C[C@H](C)C[C@H](OC)[C@H]2O[C@@](O)(C(=O)C(=O)N3CCCC[C@H]3C(=O)O[C@H](/C(C)=C/[C@@H]3CC[C@H](Cl)[C@H](OC)C3)[C@H](C)[C@@H](O)CC1=O)[C@H](C)C[C@@H]2OC,-0.306%,–,–
CC(C)n1c(=O)cc(N[C@@H](C)c2ccccc2)[nH]c1=O,-15.2%,–,–
C[C@@H]1O[C@@H](O[C@@H]2/C=C/C=C/C=C\C=C\C[C@H](C)OC(=O)/C=C/[C@H]3O[C@@H]3C[C@H](O)C[C@]3(O)C[C@@H](O)[C@@H](C(=O)O)[C@H](C2)O3)[C@H](O)[C@H](N)[C@@H]1O,1.93% [at 11.3 µM],–,–
COc1ccccc1C(=O)Nc1cc2c(cc1N1CCCCC1)n(C)c(=O)n2C,–,inactive,–
CCCCCCCCCC(=O)NO,-5.18%,–,–
CCc1cc(/C(C)=N/OCc2ccc(C3CCCCC3)c(C(F)(F)F)c2)ccc1CN1CC(C(=O)O)C1,3.52%,–,–
CCN(CC)C(=O)Cc1csc(NS(=O)(=O)c2cccc(Cl)c2C)n1,4.32%,–,–
COc1cc([C@@H]2c3cc4c(cc3[C@@H](O[C@@H]3O[C@@H]5CO[C@@H](C)O[C@H]5[C@H](O)[C@H]3O)[C@H]3COC(=O)[C@H]23)OCO4)cc(OC)c1OP(=O)(O)O,-17.2%,–,–
O=c1c2c(c1=O)N(CCP(=O)(O)O)CCCN2,-23.9% [at 114 µM],–,–
CC(C)(C)c1ccc2c(S(=O)(=O)O)c(C(C)(C)C)ccc2c1,–,inactive,–
CCCCC(CC)COC(=O)c1ccc(Nc2nc(Nc3ccc(C(=O)OCC(CC)CCCC)cc3)nc(Nc3ccc(C(=O)OCC(CC)CCCC)cc3)n2)cc1 (stereo not given),–,inactive,–
Cc1cc(Nc2ccccc2C(=O)O)ccc1Cl,–,inactive,–
